Experimental data: PubChem BioAssay
Unmarked numbers belong to inactive results. Calls of active or inactive are those of the source. Unless noted, no stated cut-off is given here; in the data, active means inhibition above about 30%; inactive means the rest.

How the values were obtained:
[1] = target: Nuclear receptor coactivator 3 (Homo sapiens) (UniProt Q9Y6Q9); assay: NCOA3 GAL4-fusion reporter inhibition – cell-based, luminescence, quadruplicate, confirmation (AID 588792;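 active means mean inhibition over 43.08%, the solvent-only control mean plus 3 SD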;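 further: 0% = DMSO treated cells and 100% = gossypol at 36 µM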); settings: HEK293 GAL4-SRC3 luciferase reporter, at 3.6 µM, active compounds read high
[2] = tested on: transactivating tegument protein VP16 (Human herpesvirus 1), Gal4-VP16 luciferase reporter; assay: repression of VP16-driven luciferase reporter – cell-based, luminescence, high throughput, counter-screen for SRC3 inhibitor project (AID 588794); settings: mammalian cells, at 3.6 µM, active compounds read high
[3] = target: Nuclear receptor coactivator 1 (Homo sapiens) (UniProt Q15788); assay: NCOA1 GAL4-fusion reporter inhibition – cell-based, luminescence, quadruplicate, confirmation (AID 588820;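 active means mean inhibition above 46.68%, the untreated control wells mean plus 3 SD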;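 further: 0% = DMSO wells and 100% = gossypol 36 µM treated wells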); settings: HEK293 GAL4-SRC1 luciferase reporter, at 3.6 µM, active compounds read high
[4] = repression of VP16-driven luciferase reporter – cell-based, luminescence, high throughput, counter-screen for SRC1 inhibitor project (AID 588824; in the data active means inhibition above about 25%); settings: cell-based VP16 transactivation luciferase luminescence; at 3.6 µM; active compounds read high

Nuclear receptor coactivator 1 (Homo sapiens), sequence (Q15788 whole entry, looked up, the tested form may be a part): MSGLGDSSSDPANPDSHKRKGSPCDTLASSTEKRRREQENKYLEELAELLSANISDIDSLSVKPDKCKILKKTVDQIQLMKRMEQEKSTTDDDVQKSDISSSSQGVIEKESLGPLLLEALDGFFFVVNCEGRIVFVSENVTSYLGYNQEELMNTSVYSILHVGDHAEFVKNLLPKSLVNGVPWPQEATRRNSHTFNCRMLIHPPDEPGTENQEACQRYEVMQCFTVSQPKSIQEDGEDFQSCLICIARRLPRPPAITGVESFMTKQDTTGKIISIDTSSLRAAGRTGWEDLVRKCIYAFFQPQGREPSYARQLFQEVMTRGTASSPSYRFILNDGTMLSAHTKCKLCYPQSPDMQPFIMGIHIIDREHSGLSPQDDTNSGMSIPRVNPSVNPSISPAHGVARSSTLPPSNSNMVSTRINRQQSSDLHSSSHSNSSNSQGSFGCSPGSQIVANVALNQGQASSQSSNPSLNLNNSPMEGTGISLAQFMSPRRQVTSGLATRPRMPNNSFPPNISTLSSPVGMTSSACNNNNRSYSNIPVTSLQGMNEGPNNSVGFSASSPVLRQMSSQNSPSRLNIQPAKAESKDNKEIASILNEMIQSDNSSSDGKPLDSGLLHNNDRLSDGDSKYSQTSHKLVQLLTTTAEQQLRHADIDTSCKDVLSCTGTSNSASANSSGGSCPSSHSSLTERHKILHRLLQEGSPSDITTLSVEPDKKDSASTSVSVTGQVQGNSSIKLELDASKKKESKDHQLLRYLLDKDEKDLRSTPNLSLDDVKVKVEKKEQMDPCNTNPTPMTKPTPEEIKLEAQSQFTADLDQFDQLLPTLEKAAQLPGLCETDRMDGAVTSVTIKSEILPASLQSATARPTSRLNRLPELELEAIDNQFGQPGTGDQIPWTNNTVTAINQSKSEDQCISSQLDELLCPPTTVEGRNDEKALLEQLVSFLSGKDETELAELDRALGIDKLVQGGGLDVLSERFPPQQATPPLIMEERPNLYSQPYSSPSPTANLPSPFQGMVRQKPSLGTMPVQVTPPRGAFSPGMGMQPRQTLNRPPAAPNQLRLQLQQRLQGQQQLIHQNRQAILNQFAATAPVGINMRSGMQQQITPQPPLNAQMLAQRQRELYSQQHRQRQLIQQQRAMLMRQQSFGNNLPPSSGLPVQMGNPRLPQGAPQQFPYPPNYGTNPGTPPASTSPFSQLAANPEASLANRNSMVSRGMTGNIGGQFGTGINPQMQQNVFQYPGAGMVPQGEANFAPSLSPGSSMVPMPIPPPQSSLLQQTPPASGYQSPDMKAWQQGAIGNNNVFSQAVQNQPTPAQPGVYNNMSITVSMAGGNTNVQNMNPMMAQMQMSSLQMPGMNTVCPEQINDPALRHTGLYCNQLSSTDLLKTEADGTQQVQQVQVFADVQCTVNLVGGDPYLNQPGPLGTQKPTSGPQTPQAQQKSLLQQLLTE
Nuclear receptor coactivator 3 (Homo sapiens), sequence (Q9Y6Q9 whole entry, looked up, the tested form may be a part): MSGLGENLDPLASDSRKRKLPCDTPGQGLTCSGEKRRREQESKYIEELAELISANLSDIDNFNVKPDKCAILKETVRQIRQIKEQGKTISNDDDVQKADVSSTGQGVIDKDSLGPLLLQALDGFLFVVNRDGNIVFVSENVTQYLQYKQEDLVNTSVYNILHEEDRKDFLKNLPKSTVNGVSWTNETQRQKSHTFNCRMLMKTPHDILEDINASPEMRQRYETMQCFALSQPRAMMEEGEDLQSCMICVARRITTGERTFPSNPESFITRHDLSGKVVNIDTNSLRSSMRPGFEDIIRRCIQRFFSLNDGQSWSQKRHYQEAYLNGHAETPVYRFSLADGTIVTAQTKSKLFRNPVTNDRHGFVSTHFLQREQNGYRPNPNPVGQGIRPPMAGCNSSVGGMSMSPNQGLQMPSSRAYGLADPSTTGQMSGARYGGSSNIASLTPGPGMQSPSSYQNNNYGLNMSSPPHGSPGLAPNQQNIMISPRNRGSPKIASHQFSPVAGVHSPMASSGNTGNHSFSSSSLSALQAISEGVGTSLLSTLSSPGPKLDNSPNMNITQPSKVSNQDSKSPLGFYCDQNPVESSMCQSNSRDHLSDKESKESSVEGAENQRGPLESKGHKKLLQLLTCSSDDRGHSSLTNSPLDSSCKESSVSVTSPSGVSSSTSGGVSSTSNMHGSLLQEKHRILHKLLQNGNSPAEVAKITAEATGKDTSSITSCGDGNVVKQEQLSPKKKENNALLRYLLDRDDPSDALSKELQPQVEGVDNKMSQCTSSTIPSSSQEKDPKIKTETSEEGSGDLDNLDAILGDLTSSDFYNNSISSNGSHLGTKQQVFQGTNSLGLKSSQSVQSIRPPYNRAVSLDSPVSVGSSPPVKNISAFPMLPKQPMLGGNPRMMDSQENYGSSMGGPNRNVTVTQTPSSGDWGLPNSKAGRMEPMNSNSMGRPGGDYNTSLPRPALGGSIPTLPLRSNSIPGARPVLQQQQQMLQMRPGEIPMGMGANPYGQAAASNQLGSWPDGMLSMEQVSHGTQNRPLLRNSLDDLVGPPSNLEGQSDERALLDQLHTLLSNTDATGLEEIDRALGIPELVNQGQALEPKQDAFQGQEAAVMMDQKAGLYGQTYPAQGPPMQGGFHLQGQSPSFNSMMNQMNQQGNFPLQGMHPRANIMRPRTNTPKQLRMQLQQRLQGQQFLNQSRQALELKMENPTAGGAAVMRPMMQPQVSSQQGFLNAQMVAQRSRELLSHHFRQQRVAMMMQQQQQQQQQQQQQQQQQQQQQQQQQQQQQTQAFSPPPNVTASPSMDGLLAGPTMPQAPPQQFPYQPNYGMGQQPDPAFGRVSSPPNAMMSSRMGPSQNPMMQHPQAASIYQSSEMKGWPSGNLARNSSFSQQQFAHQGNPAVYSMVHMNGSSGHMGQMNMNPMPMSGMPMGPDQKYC

| SMILES | inhibition [1] | inhibition [2] | inhibition [3] | inhibition [4] |
| --- | --- | --- | --- | --- |
| O=C(OC1C2CCC1C1CN(CCc3ccccc3)CC12)c1ccccc1 (configuration not stated) | 11.2% | 18% | – | – |
| COc1ccccc1C(CNc1ccc(S(=O)(=O)N2CCCC2)cc1[N+](=O)[O-])N(C)C (configuration not stated) | 23.9% | 24.9% | – | – |
| Cc1sc2ncnc(Sc3nnnn3-c3ccccc3)c2c1C | 0.37% | -6.56% | – | – |
| O=C(C1=C(O)C(=O)N(CCN2CCOCC2)C1c1cccc([N+](=O)[O-])c1)c1cccs1 (configuration not stated) | -8.15% | -1.72% | – | – |
| O=C(CCN1CCOCC1)N/N=C/c1cc(Br)cc(Br)c1O | 13.6% | 7.46% | – | – |
| CCc1ccc(C(=O)COC(=O)c2cncc(Br)c2)cc1 | 10.2% | 7.77% | – | – |
| COc1ccc(NC(=O)c2cc3c(-c4ccc(OC)c(OC)c4)nn(C)c3s2)cc1OC | 10.7% | 10.5% | – | – |
| CCOC(=O)C1=C(C)N[C@@]2(O)c3ccccc3C(=O)[C@@]12O | 2.93% | -4.31% | – | – |
| O=C(C1CCC1)N1CCN(c2ccnc3cc(Cl)ccc23)CC1 | 17% | 6.97% | – | – |
| COc1ccc(CN(C)C(=O)c2cccc(NC(=O)CC3SC(N4CCCCC4)=NC3=O)c2)c(OC)c1 (configuration not stated) | 26.9% | 30.3% (active) | – | – |
| CCCCCCCNC(=O)C1(CC2CC(c3ccc(Cl)cc3)=NO2)CCN(C(=O)c2cc(OCC)c(OCC)c(OCC)c2)CC1 (configuration not stated) | 20.9% | 0.73% | – | – |
| CN[C@H]1CCc2cc(OC)c(OC)c(OC)c2-c2ccc(OC)c(=O)cc21 | 40.5% | -10.4% | – | – |
| O=C(Cc1ccccc1)NNC(=O)Nc1cccc(Cl)c1 | 10.6% | -0.2% | – | – |
| Cc1cc(C(=O)N2CCN(c3ccccn3)CC2)no1 | 4.36% | -9.5% | – | – |
| O=C1/C(=C/c2cccnc2)SC(=S)N1C1CCS(=O)(=O)C1 (configuration not stated) | -0.1% | 21% | – | – |
| C[C@H](NC(=O)Nc1ccccc1F)C(=O)O | 5.66% | 3.39% | – | – |
| CCOc1ccc(-c2cc(C)n3nc(C(N)=O)cc3n2)cc1 | 32.9% | 23.3% | – | – |
| CCOC(=O)c1ccccc1OC(=O)NNc1ccccc1 | 15.6% | 46.1% (active) | 11.2% | 38.8% (active) |
| CC(C)(C)n1ncc2c(=O)n(CC(=O)OCc3ccccc3)cnc21 | 31.6% | 17% | -21.8% | -23.3% |
| CN(Cc1c(C(=O)N/N=C/c2cccc(F)c2)nnn1-c1nonc1N)C1CCCCC1 | -12.4% | 3.59% | 6.95% | -3.15% |

| SMILES | inhibition [1] | inhibition [2] | inhibition [3] | inhibition [4] |
| --- | --- | --- | --- | --- |
| COc1ccc(-c2csc(NC(=O)C3CCN(c4ncnc5sc(C)c(C)c45)CC3)n2)cc1OC | 24.1% | 58.1% (active) | 23.8% | 52.6% (active) |
| Cc1cc(=O)[nH]c(NN=Cc2cc(Br)ccc2O)n1 | 76.2% (active) | 64% (active) | 51.2% (active) | 64.8% (active) |
| COc1ccc2[nH]c3c(c2c1)CCNC3=O | 53.2% (active) | 42.7% (active) | 62.3% (active) | 33.7% (active) |
| CCN(CC)c1ccc(/C=N/NC(=O)CCC(=O)NCc2ccccc2)c(O)c1 | 22.7% | 21.6% | 12.5% | 28.9% (active) |
| CC(C)(C)[C@H]1C=C(C(=O)Nc2ccccc2)O[C@@H](OCCCCO)C1 | -13.7% | -16.4% | -41.4% | -38% |
| CC(=O)N(C)C1=C(N2CCOCC2)C(=O)c2ccccc2C1=O | -0.07% | 35.7% (active) | 14.2% | 21.9% |
| COc1cccc(-c2ccc3ncnc(NCc4ccc5c(c4)OCO5)c3c2)c1 | 37.3% | 30.1% (active) | 45.2% | 30% (active) |
| CC(C)n1cnc2c(NCc3ccccc3)cc(N[C@H](C)CO)cc21 | 16.4% | 87.3% (active) | 35.6% | 8.74% |
| O=C(/C=C/c1ccc(Cl)cc1)NC(=S)Nc1ccc(NC(=O)c2ccco2)cc1 | 29.7% | 63.8% (active) | 45.1% | 65% (active) |
| COc1cc(/C=N/NC(=Nc2ccc(C)cc2)c2nc3ccccc3s2)ccc1O | 35.6% | 9.45% | 11.4% | -38% |
| COC1C(CO)OC(n2c3c(Cl)cccc3c3c4c(c5c6cccc(Cl)c6[nH]c5c32)C(=O)NC4=O)C(O)C1O (configuration not stated) | 68.3% (active) | 49.2% (active) | 23.4% | 42.6% (active) |
| CCN(CC)CCNC(=O)c1ccc2c(c1NCCO)C(=O)c1ccccc1C2=O | -15.3% | -1.86% | -19.2% | -8.97% |
| Cc1ccccc1-c1cc(C(=O)Nc2sc(C(=O)OC(C)C)c(C)c2C#N)c2ccccc2n1 | 31.8% | 50.9% (active) | 37.2% | 40.9% (active) |
| CCN(CC)S(=O)(=O)c1ccc(/C=C/C(=O)Nc2ccc(F)c(F)c2F)cc1 | -25.9% | 30.7% (active) | 3.76% | 28.7% (active) |
| NNC(=O)c1cnn(Cc2ccccc2)c1N | -5.29% | 2.66% | -14.9% | -5.69% |
| Cc1ccc(NC(=O)C2CCN(c3ncnc4sc(C)c(C)c34)CC2)cc1S(=O)(=O)N(C)C | 10.3% | 12.1% | 17.6% | 1.39% |
| CN(C)S(=O)(=O)c1ccc(-c2csc(N/N=C/c3ccco3)n2)cc1 | -2.21% | 16.7% | -22.3% | 20.1% |
| CC(=O)NC(c1cc(Cl)c2cccnc2c1O)C(C)C (configuration not stated) | 31.1% | 23.5% | 38.5% | 20% |
| O=C(Nc1nc(-c2ccccc2)cs1)c1ccc(N2CCOCC2)c([N+](=O)[O-])c1 | 56.2% (active) | 61.4% (active) | 15.3% | 64.8% (active) |
| Cc1cc(C(=O)COC(=O)c2cccc(NS(C)(=O)=O)c2)c(C)n1CC1CCCO1 (configuration not stated) | 19.3% | -22.1% | -46.9% | -54.4% |

| SMILES | inhibition [1] | inhibition [2] | inhibition [3] | inhibition [4] |
| --- | --- | --- | --- | --- |
| OCC(O)C(O)C(O)C(O)C1NCCS1 (configuration not stated) | -6.42% | -4.51% | – | – |
| Cc1ccc(-n2c(O)c(C=Nc3cc(C)on3)c3ccccc3c2=O)c(C)c1 | 52.8% (active) | 39.9% (active) | 44.8% | 35.7% (active) |
| O=C(Nc1nc(-c2ccccc2)cs1)c1ccc2c(=O)n3c(nc2c1)CCCCC3 | 9.45% | 31.6% (active) | -12% | 30.9% (active) |
| CCOC(=O)N1CCC2(CC1)C(C#N)=C(N)Oc1n[nH]c(CSc3ccc(C)cc3)c12 | 2.57% | -6.53% | – | – |
| c1ccc2c(c1)OCC(CNc1ncnc3sccc13)O2 (configuration not stated) | 1.57% | 37.9% (active) | – | – |
| CC(C)c1ccc(-c2csc(NC(=O)c3cccs3)c2C(=O)O)cc1 | 8.33% | 18.6% | -2.31% | 33.9% (active) |
| O=C(Nc1cccc(Cl)c1)Nc1nnc(-c2ccncc2)s1 | 40.1% | 31.9% (active) | 28.5% | 23.7% |
| CC(C)c1nc(NCCO)c(C#N)c2c1CCCC2 | 40% | 30% (active) | 22.1% | 35.1% (active) |
| CC(=O)NC(C)c1cc(Cl)c2cccnc2c1O (configuration not stated) | 20.2% | 2.75% | 10.6% | 2.16% |
| CCN(CC)CCC(=O)Nc1cccc2c1C(=O)c1ccccc1C2=O | -12.3% | 21.1% | 8.87% | 25.7% (active) |
| O=[N+]([O-])c1cccc2c1ccc1ncccc12 | 33% | 11.7% | 36% | 15.9% |
| CCOC(=O)c1c(C)c2c(=O)[nH]cnc2n1-c1ccccc1 | 51.5% (active) | 36.8% (active) | 59.9% (active) | 39.9% (active) |
| Cc1ccc(-c2cc3c(N=O)c4ccccc4c-3n[nH]2)cc1 | 66.2% (active) | 59.7% (active) | 30.2% | 53% (active) |
| NNC(=O)C(=O)Nc1ccc(O)cc1 | 2.12% | 8.64% | -20.1% | -2.23% |
| Cc1ccc(C(=O)CSc2cnc3ccccc3n2)cc1C | -16.1% | -33% | -96.7% | -68.1% |
| COc1cc2c(cc1OC)C(C)N(C(=O)c1cccc([N+](=O)[O-])c1)CC2 (configuration not stated) | 34% | 23.4% | 17.3% | 22.3% |
| O=C(CSC1=NCCS1)Nc1ccnc2ccccc12 | 28.1% | 37.7% (active) | 27.5% | 37.9% (active) |
| CCCCC(=O)NC(c1ccc(N(C)C)cc1)c1ccc2cccnc2c1O (configuration not stated) | 58.5% (active) | 43.9% (active) | 48% (active) | 55.9% (active) |
